We go through 14 compounds from PubChem BioAssay.

Each structure is given as a SMILES string. Activity calls are given as the source filed them.

The nature of assay [1]: binders of probe aFSTL3 on microarray, primary screen, stem cell growth factor project, biochemical, small-molecule microarray, fluorescence 635/667 (AID 1064).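 Also: measures binding of the biotinylated anti-FSTL3 antibody to printed compounds.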 The note with it: higher = more signal.
A short description of assay [2]: binders from COS7 lysate, DM2A8 probe, primary screen, torsin A project, cell lysate, small-molecule microarray, fluorescence 635/667 (AID 1065). The following applies: higher = more signal, COS7 lysate expressing mutant human TOR1A.
A short description of assay [3]: binders of probe aFGF2 on microarray, primary screen, stem cell growth factor project, biochemical, small-molecule microarray, fluorescence 635/667 (AID 1067).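 Also: measures binding of biotinylated aFGF2 protein to printed compounds on slides; z-score merges feature fluorescence and signal-to-noise across triplicate slides.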 The note with it: higher = more signal.
Assay [4] is described as follows: binders of probe aFGF10 on microarray, primary screen, stem cell growth factor project, biochemical, small-molecule microarray, fluorescence 635/667 (AID 1071).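 Also: score merges 667 nm spot intensity and signal to noise from triplicate slides.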 The note with it: higher = more signal.
For assay [5], the target named is Neurogenic locus notch homolog protein 2 (Homo sapiens) (UniProt Q04721). The experiment in a line: Notch2 binders on small-molecule microarrays, primary screen, biochemical, small-molecule microarray, 635 nm fluorescence, stem cell growth factors (AID 1073). The following applies: Notch2 binding, higher = more signal.
Assay [6] addresses Pro-neuregulin-1, membrane-bound isoform (Homo sapiens) (UniProt Q02297). The experiment in a line: NRG1 binders on small-molecule microarrays, primary screen, psychiatric disease protein project, biochemical, small-molecule microarray, fluorescence 635/667 (AID 1075).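 Also: score combines 667 nm spot fluorescence with signal to noise.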 The note with it: NRG1 binding, 635 nm fluorescence, higher = more signal.
The test system of assay [7] is Neuregulin-1 EGF-like domain. The experiment in a line: binders of neuregulin-1 EGF-like domain, primary screen, biochemical, small-molecule microarray, 635 nm fluorescence (AID 1081).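 Also: binding of the protein to compounds printed on small-molecule microarray slides.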 The following applies: small-molecule microarray binding, higher = more signal.
Assay [8] can be described thus: FRG1 promoter luciferase signal modulators, primary screen, FRG1 inhibition for FSHD, cell-based, C2C12 myotubes, firefly/Renilla luciferase, luminescence (AID 1084). The following applies: higher = more signal, called active from +8 up or from −8 down.
Assay [9] in a line: binders of probe aFST on microarray, primary screen, stem cell growth factor project, biochemical, small-molecule microarray, fluorescence 635/667 (AID 1086).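 Also: score merges 667 nm fluorescence with signal-to-noise of each printed compound spot.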 The following applies: higher = more signal.
A short description of assay [10]: binders of probe aHhip on microarray, primary screen, stem cell growth factor project, biochemical, small-molecule microarray, fluorescence 635/667 (AID 1087).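 Also: score merges spot fluorescence at 667nm with spot signal to noise ratio.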 The note with it: higher = more signal.

Chain of Neurogenic locus notch homolog protein 2 (Homo sapiens) (Q04721 whole entry, looked up, canonical isoform): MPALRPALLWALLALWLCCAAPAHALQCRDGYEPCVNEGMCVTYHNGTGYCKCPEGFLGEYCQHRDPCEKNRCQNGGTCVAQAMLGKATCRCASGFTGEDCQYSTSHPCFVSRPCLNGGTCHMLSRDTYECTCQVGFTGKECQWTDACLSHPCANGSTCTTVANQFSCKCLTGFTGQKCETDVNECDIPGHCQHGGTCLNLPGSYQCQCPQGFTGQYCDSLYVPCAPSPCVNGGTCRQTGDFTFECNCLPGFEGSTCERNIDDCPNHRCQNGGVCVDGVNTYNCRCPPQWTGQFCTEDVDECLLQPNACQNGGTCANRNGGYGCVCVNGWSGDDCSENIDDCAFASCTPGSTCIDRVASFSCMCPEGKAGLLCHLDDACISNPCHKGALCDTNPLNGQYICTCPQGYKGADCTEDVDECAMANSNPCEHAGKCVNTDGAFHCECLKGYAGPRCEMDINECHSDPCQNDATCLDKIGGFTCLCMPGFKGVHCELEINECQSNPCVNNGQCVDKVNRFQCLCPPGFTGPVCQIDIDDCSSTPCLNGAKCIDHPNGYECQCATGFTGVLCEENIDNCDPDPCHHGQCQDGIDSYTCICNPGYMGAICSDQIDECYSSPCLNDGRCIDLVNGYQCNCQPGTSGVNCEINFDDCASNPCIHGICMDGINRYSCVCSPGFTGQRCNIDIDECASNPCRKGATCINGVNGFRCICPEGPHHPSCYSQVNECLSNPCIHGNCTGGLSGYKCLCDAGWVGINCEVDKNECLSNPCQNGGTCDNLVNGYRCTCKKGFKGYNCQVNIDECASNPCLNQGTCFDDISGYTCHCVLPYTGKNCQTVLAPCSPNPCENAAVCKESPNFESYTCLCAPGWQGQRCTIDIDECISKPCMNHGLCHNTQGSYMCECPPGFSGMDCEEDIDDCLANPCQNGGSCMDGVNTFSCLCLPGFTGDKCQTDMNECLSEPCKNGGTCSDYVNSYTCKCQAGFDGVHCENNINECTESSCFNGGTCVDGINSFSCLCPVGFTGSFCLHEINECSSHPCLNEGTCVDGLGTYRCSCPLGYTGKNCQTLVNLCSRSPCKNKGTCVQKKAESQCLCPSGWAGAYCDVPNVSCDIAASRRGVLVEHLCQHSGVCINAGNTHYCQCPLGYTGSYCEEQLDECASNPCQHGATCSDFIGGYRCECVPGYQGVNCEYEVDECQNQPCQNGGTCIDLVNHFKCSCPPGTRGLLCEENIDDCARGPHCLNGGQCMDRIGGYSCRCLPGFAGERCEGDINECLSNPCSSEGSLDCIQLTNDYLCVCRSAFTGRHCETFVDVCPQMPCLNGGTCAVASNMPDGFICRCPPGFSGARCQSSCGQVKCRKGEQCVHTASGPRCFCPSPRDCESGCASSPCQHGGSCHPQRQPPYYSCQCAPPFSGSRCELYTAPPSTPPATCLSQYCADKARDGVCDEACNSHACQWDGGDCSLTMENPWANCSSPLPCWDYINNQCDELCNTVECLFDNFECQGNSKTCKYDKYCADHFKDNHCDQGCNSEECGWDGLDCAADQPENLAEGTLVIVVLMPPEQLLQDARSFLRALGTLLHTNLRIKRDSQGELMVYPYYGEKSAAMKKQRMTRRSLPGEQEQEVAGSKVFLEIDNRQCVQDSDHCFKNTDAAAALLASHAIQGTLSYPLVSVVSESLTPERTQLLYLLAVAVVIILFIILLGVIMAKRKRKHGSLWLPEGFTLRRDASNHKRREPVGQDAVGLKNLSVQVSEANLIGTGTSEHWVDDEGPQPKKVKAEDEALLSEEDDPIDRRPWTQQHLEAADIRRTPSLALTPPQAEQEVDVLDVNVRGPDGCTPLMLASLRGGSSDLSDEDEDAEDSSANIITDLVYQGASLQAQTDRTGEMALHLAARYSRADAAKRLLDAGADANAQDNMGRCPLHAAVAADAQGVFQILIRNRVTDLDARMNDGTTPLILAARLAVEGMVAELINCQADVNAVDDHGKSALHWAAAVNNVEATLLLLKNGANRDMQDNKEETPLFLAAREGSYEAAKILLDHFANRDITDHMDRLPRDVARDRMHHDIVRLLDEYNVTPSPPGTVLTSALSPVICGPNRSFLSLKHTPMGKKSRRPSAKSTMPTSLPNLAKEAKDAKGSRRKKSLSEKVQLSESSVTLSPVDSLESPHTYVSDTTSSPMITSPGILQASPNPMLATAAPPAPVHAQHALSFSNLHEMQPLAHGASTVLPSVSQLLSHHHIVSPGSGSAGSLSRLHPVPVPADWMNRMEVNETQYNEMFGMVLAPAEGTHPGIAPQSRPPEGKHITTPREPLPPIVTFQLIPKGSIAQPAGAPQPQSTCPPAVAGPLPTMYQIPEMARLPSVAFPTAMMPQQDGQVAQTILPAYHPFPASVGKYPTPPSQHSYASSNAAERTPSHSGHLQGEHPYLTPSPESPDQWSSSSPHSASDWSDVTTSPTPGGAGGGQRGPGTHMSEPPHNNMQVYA
Chain of Pro-neuregulin-1, membrane-bound isoform (Homo sapiens) (Q02297 whole entry, looked up, the tested form may be a part, canonical isoform): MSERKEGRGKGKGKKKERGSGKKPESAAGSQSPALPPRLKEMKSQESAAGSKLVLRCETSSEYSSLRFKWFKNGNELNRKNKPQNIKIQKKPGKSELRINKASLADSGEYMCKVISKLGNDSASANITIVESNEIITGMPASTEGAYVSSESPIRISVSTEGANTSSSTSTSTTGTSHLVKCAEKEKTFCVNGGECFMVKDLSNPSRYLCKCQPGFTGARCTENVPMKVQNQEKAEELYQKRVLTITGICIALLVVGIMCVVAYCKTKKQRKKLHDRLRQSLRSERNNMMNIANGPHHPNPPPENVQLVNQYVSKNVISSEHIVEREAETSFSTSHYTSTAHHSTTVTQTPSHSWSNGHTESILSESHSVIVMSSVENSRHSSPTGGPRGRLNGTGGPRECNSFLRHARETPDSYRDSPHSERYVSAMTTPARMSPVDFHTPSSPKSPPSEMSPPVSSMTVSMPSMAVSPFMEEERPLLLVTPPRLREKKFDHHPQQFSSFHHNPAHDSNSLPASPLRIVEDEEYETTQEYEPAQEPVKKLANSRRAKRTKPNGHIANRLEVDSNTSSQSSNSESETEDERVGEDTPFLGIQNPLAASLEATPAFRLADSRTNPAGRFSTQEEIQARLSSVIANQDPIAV

As to `O=C(N1CCCCC1)[C@]1(CCS(=O)(=O)c2ccccc2)N=C(c2ccc(OCCCO)cc2)O[C@@H]1c1ccccc1`, the composite z-score in [1] worked out at 1.04; in assay [2], 0.815; in assay [3], 0.215; in assay [4], 0.803; in assay [5], 0.773; in assay [6], 1.49. The figures for the composite z-score in [7], in [9] and in assay [10] were 1.11, 0.636 and 0.0623, respectively. The z-score in [8] is -1.79 (inactive).

Consider `COCC1=C([C@H](O)CCc2ccccc2)[C@H](CO)[C@@H]2C(=O)N(Cc3ccccc3)C(=O)[C@@H]2C1`, for which the composite z-score in assay [1] was -0.286; in [2], -0.133; in assay [3], -0.101; in [4] it was 0.085; in assay [5] it was 0.258; in [6], -0.295. Also, the composite z-score in assay [7] was -0.112; in assay [9], -0.0829; in assay [10], -0.249. Moreover, in assay [8], the z-score was -0.4 (inactive).

For the compound `C=CCN1C(=O)[C@]2(Cc3ccccc31)N=C(c1ccc(OCCCO)cc1)O[C@@H]2c1ccccc1`, the composite z-score in assay [1] is 0.5; in assay [2], 0.152; in [3], -0.062; in assay [4], 0.439; in [5] it was 1.6; in assay [6], 0.904. Moreover, the composite z-score was 1.2 in [7], 0.961 in assay [9] and 0.0854 in [10]. Also, the z-score in assay [8] is -2.5 (inactive).

On to `COC(=O)C(CC#Cc1ccc2c(c1)[C@]1(C(=O)N2)[C@H](C(=O)N2CCCCCCC2)[C@H]2C(=O)O[C@H](c3ccccc3)[C@H](c3ccccc3)N2[C@@H]1c1ccccc1OCCO)C(=O)OC`, for which the composite z-score in assay [1] is 3.68; in assay [2], 2.84; in assay [3], 1.03; in [4], 1.26; in assay [5], 1.75; in [6], 2.65. Also, the figures for the composite z-score in assay [7], in [9] and in assay [10] were 1.38, 3.61 and 3.1, respectively. Besides, the z-score in assay [8] was 0.695 (inactive).

Consider `CN(C)CCCCCCNC(=O)[C@@H]1C[C@@H]2C(=O)NCC(=O)N2[C@@H]1c1cccc(OCCO)c1`, for which the composite z-score in assay [1] was -0.131; in [2] it was 1.37; in assay [3], 0.153; in assay [4] it was 0.816; in assay [5] it was 1.14; in assay [6], 0.346. Besides, the composite z-score stood at 1.26 in assay [7], 0.555 in assay [9] and 0.164 in assay [10]. For the same compound, the z-score in assay [8] was 2.12 (inactive).

As to `C=C(COC)C(=O)CC[C@H](OC(=O)c1cccnc1)c1ccccc1OCCO`, the composite z-score is -0.0665 in [1]; 0.903 in [2]; -0.0004 in assay [3]; 0.675 in assay [4]; 0.928 in [5]; 0.599 in assay [6]. The composite z-score is 1.24 in [7], 0.437 in assay [9] and -0.236 in [10]. Further, the z-score in [8] is 0.445 (inactive).

For `COC(=O)[C@@]1(Cc2ccc(OC)cc2)[C@H]2c3cc(C(=O)N(C)C)n(Cc4ccc(OC)c(OC)c4)c3C[C@H]2CN1C(=O)c1ccccc1`, the composite z-score was 0.42 in [1]; 0.796 in assay [2]; -0.0824 in assay [3]; 0.336 in assay [4]; 1.73 in assay [5]; 1.86 in [6]. The composite z-score came to 1.28 in assay [7], 1.39 in assay [9] and 0.525 in assay [10]. Further, the z-score in assay [8] is 0.889 (inactive).

Turning to `C=C(CCCC)/C(=C/C[C@H](OC(C)=O)c1ccc(CO)o1)c1cc(C(=O)OC)ccc1OC`, the composite z-score in assay [1] was -0.509; in assay [2], -0.296; in assay [3], -0.0333; in [4], 0.525; in [5] it was -0.0467; in assay [6], 0.714. Further, the composite z-score in [7] was 0.888; in assay [9], 0.439; in assay [10], -0.0618. Further, the z-score in assay [8] is -0.313 (inactive).

With `C[N+](C)(C)CCCC[C@@H]1NC(=O)[C@@H]2C[C@H](C(=O)NCCCCCCNC(=O)CS)[C@H](c3cccc(OCCO)c3)N2C1=O`, the composite z-score was -0.145 in assay [1]; 0.976 in assay [2]; -0.132 in [3]; -0.459 in assay [4]; -0.395 in [5]; 0.612 in assay [6]. For the same compound, the composite z-score in assay [7] was 1.36; in assay [9], -0.713; in assay [10] it was -0.0193. Moreover, the z-score in assay [8] was -0.944 (inactive).

Turning to `O=c1cccc(-c2cccc3ccccc23)o1`, the composite z-score was 0.745 in assay [1]; -0.378 in assay [2]; -0.0316 in [3]; -0.413 in assay [4]; -0.0766 in assay [5]; -0.159 in assay [6]. The composite z-score in [7] was 0.75; in [9] it was 0.0143; in assay [10], 0.0053. Moreover, the z-score in assay [8] was 3.63 (inactive).

As to `[N-]=[N+]=NCc1ccccc1C[C@]1(C(=O)N2CCOCC2)N=C(c2ccc(OCCCO)cc2)O[C@H]1c1ccccc1`, the composite z-score in assay [1] was 0.303; in assay [2] it was 0.18; in [3], -0.0455; in assay [4], 0.686; in assay [5], 0.412; in [6], 0.766. Moreover, the composite z-score in assay [7] was 0.542; in assay [9], 0.912; in assay [10], -0.0994. Also, in assay [8], the z-score is -3.67 (inactive).

With `CC(C)CNC(=O)[C@@]1(C)c2ccccc2C(=O)N(C(C)C)[C@H]1c1ccc(CO)cc1`, the composite z-score was 0.095 in [1]; -0.456 in assay [2]; -0.0803 in assay [3]; -0.435 in assay [4]; -1.78 in [5]; 0.0276 in assay [6]. The composite z-score in [7] is -0.266; in [9], -0.37; in [10], 0.0424. Besides, the z-score in assay [8] is 0.0705 (inactive).

`COCCOC(=O)N1C(=O)[C@@]2(c3cc(C#CCC(C(=O)OC)C(=O)OC)ccc31)[C@H](c1ccccc1OCCO)N1[C@H](c3ccccc3)[C@H](c3ccccc3)OC(=O)[C@H]1[C@@H]2C(=O)Nc1nc2ccccc2s1`: the composite z-score is -0.144 in assay [1]; 1.2 in assay [2]; -0.0335 in [3]; 1.19 in assay [4]; 1.2 in [5]; 1.37 in assay [6]. For the same compound, the composite z-score in assay [7] turned out to be 1.06; in assay [9], 0.417; in assay [10] it was 0.417. For the same compound, in assay [8], the z-score was 0.0053 (inactive).

`COCCOC(=O)N1C(=O)[C@@]2(c3ccccc31)[C@H](C(=O)N1CCCCCCC1)[C@H]1C(=O)O[C@H](c3ccccc3)[C@H](c3ccccc3)N1[C@@H]2c1ccccc1OCCO`: the composite z-score in assay [1] came out at 3.82; in assay [2] it was 1.77; in [3], 0.679; in [4], 0.684; in assay [5], 1.3; in assay [6] it was 1.84. The composite z-score stood at 1.38 in assay [7], 3.36 in assay [9] and 3.52 in assay [10]. Besides, the z-score in assay [8] is -0.91 (inactive).
